HP1b binding inh: HTS for Inhibitors of HP1-beta Chromodomain Interactions with Methylated Histone Tails. Chromobox protein homolog 1 (Homo sapiens), P83916. AlphaScreen HP1-beta / biotin-H3K9me3 peptide binding. Potency, µM (top dose mostly 114 µM), actives largely listed as inhibitors. 390,000 compounds, 0.56% hits. AID 540317, 2011; note: nearly all actives have a fitted effect of over 70% in size
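Compound inhibition of the preformed complex between 50 nM HP1-beta and 50 nM biotinylated H3K9me3 peptide was read by AlphaScreen. Buffer was PBS pH 7.4 with 0.01% Tween-20. Incubations ran 30 min at room temperature, with 10 ug/mL donor/acceptor beads.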
JMJD2A Tudor inh: qHTS Assay for Inhibitors of JMJD2A-Tudor Domain; 390,000 compounds, 4.4% hits; Potency, µM (top dose mostly 114 µM), actives largely listed as inhibitors; AlphaScreen JMJD2A-Tudor / H3K4me3 peptide binding; Lysine-specific demethylase 4A (Homo sapiens), O75164; note: nearly all actives have a fitted effect of over 50% in size
BAZ2B inh: qHTS Assay for Inhibitors of BAZ2B. AID 504333, 2011. AlphaScreen BAZ2B-H3K14Ac peptide displacement. 360,000 compounds, 4.4% hits. Bromodomain adjacent to zinc finger domain protein 2B (Homo sapiens), Q9UIF8. Potency, µM (series often up to 114 µM), hits mostly inhibitors; note: nearly all actives have a fitted effect of over 60% in size
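Multi-concentration screen (max 110 uM) measuring displacement of acetylated histone H3 peptide from BAZ2B by AlphaScreen, using 50 nM protein, 50 nM peptide and 10 ug/mL streptavidin donor plus Ni-chelate acceptor beads.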
Sfp inh: qHTS Assay for Inhibitors of Bacillus subtilis Sfp phosphopantetheinyl transferase (PPTase); Biochemical Sfp PPTase activity, qHTS; Potency, µM, actives largely listed as inhibitors; 310,000 compounds, 3.5% hits; 4'-phosphopantetheinyl transferase ffp (Bacillus subtilis), Q9F4F7; AID 1490, 2009;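 note: the enzyme is Sfp with the accession as filed and its product quenches rhodamine fluorescence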
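Step 1, compound plus 15 nM Sfp-PPTase, 15 min, room temperature. Step 2, add rhodamine-CoA (5 uM) and BHQ-2-YbbR (12.5 uM). Step 3, read 525/598 nm fluorescence at 0 and 30 min.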
PLK1 PBD inh: qHTS for Inhibitors of PLK1-PDB (polo-like kinase 1 - polo-box domain): Primary Screen; Plk1 PBD binding of FITC phosphopeptide, fluorescence polarization; Potency, µM, most hits filed as inhibitors; 360,000 compounds, 2.8% hits; note: series mostly up to about 57 µM; nearly all actives have a fitted effect of over 65% in size
G9a block: qHTS Assay for Inhibitors of Histone Lysine Methyltransferase G9a; Histone-lysine N-methyltransferase EHMT2 (Homo sapiens), Q96KQ7; G9a H3K9 monomethylation, AlphaScreen, 2 h; Potency, µM (highest dose often 102 µM), most hits filed as inhibitors; 350,000 compounds, 8.8% hits; AID 504332, 2011; note: nearly all actives have a fitted effect of over 75% in size
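Signal arises when biotinylated H3K9 peptide, once monomethylated, bridges streptavidin donor and antibody-captured acceptor beads. Enzyme at 20 nM was preincubated 15 min with test compounds; peptide 500 nM and SAM 20 uM then reacted for 2 h.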
Hits are given with their value; . = inactive; ? = inconclusive; / = no result given; [ ] = another dose, or the depositor's remark. In the library only some 12% were active in any assay of this set; here they are far more common. Calls come from the whole dose curve; as a rule, active = well fitted curve in the direction sought with a large enough effect; inconclusive = small, poorly fitted or top-dose-only effect, or another doubt; inactive = no such curve, though single readings can be large; an effect the other way counts as inactive or inconclusive.

SMILES	HP1b binding inh	JMJD2A Tudor inh	BAZ2B inh	Sfp inh	PLK1 PBD inh	G9a block
O=C(NCc1ccc(F)cc1)c1cc(C2CCCCN2C(=O)OCCF)on1 (stereo not given)	/	/	/	/	.	/
Cn1c(=O)[nH]c(=O)c2c1nc(SCCC(=O)O)n2Cc1cccc(Br)c1	.	.	.	.	.	35µM
CC(=O)NCCNc1ncnc2ccc(-c3ccc4c(c3)OCO4)cc12	/	/	/	.	/	.[0.501 µM]
O=C(CSc1nc2ccccc2nc1Cc1ccc(Cl)cc1)N1CCN(c2ccccc2F)CC1	.	.	.	/	/	.
COc1ccc(Oc2ccc(/C=C/C(=O)c3ccc(O)cc3)cc2[N+](=O)[O-])cc1	.	?	?	.	.	40µM
O=C(C[n+]1cc(-c2ccc(Cl)cc2)n2c1CCC2)Nc1nc(-c2ccc(F)cc2)cs1	.	.	?	44.7µM	.	?
C=CCNc1nnc(SC2CC(=O)N(c3ccc(OCCC)cc3)C2=O)s1 (stereo not given)	.	35µM	.	50µM	21µM	8.9µM
O=C1CC[C@@H](C(=O)N[C@@H](Cc2cnc[nH]2)C(=O)N[C@@H](Cc2c[nH]c3ccccc23)C(=O)N[C@@H](CO)C(=O)N[C@@H](Cc2ccc(O)cc2)C(=O)O)N1	/	/	/	.	/	/
COc1cccc(O)c1CN1CCC(C(=O)Nc2ccc(-c3cccc(C)c3)cc2)CC1	.	?	.	79µM	.	.
COc1ccc(S(=O)(=O)CCC(=O)Nc2c(C)cccc2C)cc1	.	.	.	.	.	40µM
O=C(O)c1ccc(/C=C2\SC(=S)N(Nc3ccccc3)C2=O)cc1	.	.	?	.	21µM	50µM
COc1cccc(/C=C2\SC(=S)N(CCCC(=O)N3CCCCC3CCO)C2=O)c1 (stereo not given)	.	20µM	25.1µM	.	.	?
CCN(CC)S(=O)(=O)c1cccc(NC(=O)C(=O)c2c(-c3ccccc3)cc3ccccn23)c1	.	.	.	.	.	.
Cc1cc2c(nc1C)CCCN2CC(O)CN1CCCc2nc(C)c(C)cc21	/	/	/	.	/	/
N#C/C(=C\c1ccncc1)c1nc2ccccc2c(=O)[nH]1	.	.	?	.	.	25µM
O=C(CN1CCN(CC(=O)Nc2ccccc2Cc2ccccc2)CC1)Nc1ccccc1Cl	.	.	.	.	.	.
Cc1c(C(=O)OCc2ccccc2)[nH]c2c1C(=O)CC(c1ccc(N(C)C)cc1)C2 (stereo not given)	.	.	.	/	/	.
N#CCCN(Cc1ccccc1)C(=O)Nc1ccc(F)cc1	.	.	.	.	.	.
O=C(/C=C/c1ccc(Br)o1)NCCCN1CCOCC1	.	.	?	18µM	.	22µM
Cc1nn(-c2ccc(Cl)cc2)c(NC(=O)C(C)C)c(-c2ccccc2)c1=O	.	.	.	.	.	.
C=CCC1NCCc2c(Br)cccc21 (stereo not given)	.	.	.	.	.	22µM
CCn1ccc2cc(S(=O)(=O)N3CCC(C(=O)NCc4ccc(OC(C)C)cc4)CC3)ccc21	.	.	.	/	/	.
N=c1c2c(-c3ccccc3)c(-c3ccccc3)n(Cc3ccccc3)c2ncn1CCCn1ccnc1	.	?	50µM	?	.	?
O=C(c1ccccc1)c1cnc2ccc(Cl)cc2c1N1CCOCC1	.	?	?	.	.	50µM
O=C(Nc1nnc(SCc2ccc(F)cc2)s1)c1cccnc1Cl	.	.	.	.	.	?
SMILES	HP1b binding inh	JMJD2A Tudor inh	BAZ2B inh	Sfp inh	PLK1 PBD inh	G9a block
CCn1c(SCC(=O)c2ccc([N+](=O)[O-])cc2)nnc1-c1ccc(Cl)cc1	.	.	.	/	/	?
CCOc1ccc(NCC(=O)N/N=C/C=C/c2ccccc2)cc1	.	?	?	.	.	11.2µM
COc1cc2c(cc1NCc1ccc3c(c1)OCO3)oc1ccccc12	?	?	32µM	?	.	?
CCCC(=O)Nc1ccc(N2CCN(C(=O)CCC)CC2)cc1	.	.	.	.	.	50µM
C/C(CCC(C)C)=N\NS(=O)(=O)c1ccc(C)c([N+](=O)[O-])c1	.	.	.	.	?	13µM
CCn1c(COc2ccc(Cl)cc2)nnc1SCc1nc2ccccc2[nH]1	.	.	.	.	.	/
COc1ccc(Cl)cc1N1C(=O)CN(Cc2cc(OC)c(OC)c(OC)c2)C1=S	?	?	.	50µM	7.5µM	35µM
O=c1c2cn[nH]c2[nH]c(=S)n1-c1ccccc1F	.	?	?	.	.	8.9µM
Cc1ccc(S(=O)(=O)NN=Cc2ccco2)cc1	/	/	/	/	.	/
Cc1ccc(-c2cc(-c3ccccc3Cl)[nH]n2)c(O)c1	.	.	.	.	.	.
CC(C)[C@H](NC(=O)c1ccco1)C(=O)OCc1cc(=O)n2c(n1)sc1ccccc12	.	?	50µM	.	?	45µM
COc1cc(C(=O)Nc2ccccc2OCc2cc(=O)n3cc(C)sc3n2)cc(OC)c1OC	.	.	.	/	/	.
CCOC(=O)C(Nc1ccc2ccccc2c1)C(=O)OCC	.	?	50µM	.	.	2µM
Clc1ccccc1-c1nccc(-n2ccnc2)n1	/	/	/	.	/	/
O=C(N/N=C/c1ccc(Sc2nc3ccccc3[nH]2)o1)c1ccncc1	?	.	.	.	?	45µM
CCOc1ccc2c(ccc(/C=C/c3cc(C)c4cccnc4c3O)[n+]2C)c1	?	10µM	/	/	.	/
COc1cccc(NC(=O)CSC(N)=O)c1	.	.	.	.	.	.
Cc1cccc(NC(=O)c2ccc(C(=O)c3ccccc3)cc2)n1	.	.	.	/	.	7.9µM
CCS(=O)(=O)N1Cc2ccccc2CC1C(=O)N1CCN(c2ccccc2)CC1 (stereo not given)	?	25µM	50µM	.	.	.[2.33 µM]
CCCN1C(=O)C2C(C(=O)Nc3cccc(OC)c3)C3C=CC2(O3)C1C(=O)NC1CCCCC1 (stereo not given)	.	.	.	.	.	.
CC(C)CC(=O)N1CCN(C(=O)c2ccc(F)cc2)CC1	.	.	.	.	.	/
Cc1ccc(C(=O)ON=C2CCN(S(=O)(=O)c3ccccc3)CC2)cc1	.	?	.	.	27µM	.
O=C(CN1CCN(Cc2ccccc2)CC1)N/N=C\C=C/c1ccco1	.	.	.	.	.	?
Cc1ccc(OCC(=O)N2CCC(Cc3ccccc3)CC2)c([N+](=O)[O-])n1	.	.	.	/	.	10µM

Compound activity: PubChem BioAssay, National Center for Advancing Translational Sciences (NCATS)
